Reference: PubChem BioAssay (Tox21)
Several values for one entry are separate records, joined by “and”; a condition that tells them apart may be missing. Equal values may be shown once. Records with an inconclusive call do not appear. Entries that show only a call come without a potency. Some compounds were tested as several samples or in several runs, with calls that do not always agree. Activity calls are given as the source filed them. Unless noted, calls come from the whole dose curve; as a rule, active = well fitted curve in the direction sought with a large enough effect in the repeat runs; inconclusive = weak or mixed curves; inactive = no such curve, though single readings can be large; an effect the other way counts as inactive or inconclusive.

Key:
[1] = qHTS assay to identify aromatase inhibitors - cell viability counter screen (AID 743084);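 note: cells stimulated with testosterone during compound exposure; nearly all actives have a fitted effect of over 55% in size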; note: potency is the fitted concentration of half-maximal effect
[2] = qHTS assay to identify small molecule that activate the aryl hydrocarbon receptor (AhR) signaling pathway - cell viability counter screen (AID 743086); note: nearly all actives have a fitted effect of over 45% in size; note: potency is the fitted concentration of half-maximal effect
Summary of the method: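 HepG2-AhR-luc (HG2L7.5c1) cells, 4000/well, were preincubated 5 h at 37C, exposed to compound in qHTS format for 24 hr at 37C, then given CellTiter-Fluor for 30 min; viability was read as fluorescence in the reporter wells.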

[3] = molecular target: Peroxisome proliferator-activated receptor gamma (Homo sapiens) (UniProt P37231); assay: qHTS assay to identify small molecule agonists of the peroxisome proliferator-activated receptor gamma (PPARg) signaling pathway (AID 743094; active = well fitted activation curve with a large enough effect in the signal ratio in the repeat runs, not every such curve was filed as active; the % refers to the signal ratio; note: potency is the fitted concentration of half-maximal effect)
Peroxisome proliferator-activated receptor gamma (Homo sapiens), sequence (P37231 whole entry, looked up): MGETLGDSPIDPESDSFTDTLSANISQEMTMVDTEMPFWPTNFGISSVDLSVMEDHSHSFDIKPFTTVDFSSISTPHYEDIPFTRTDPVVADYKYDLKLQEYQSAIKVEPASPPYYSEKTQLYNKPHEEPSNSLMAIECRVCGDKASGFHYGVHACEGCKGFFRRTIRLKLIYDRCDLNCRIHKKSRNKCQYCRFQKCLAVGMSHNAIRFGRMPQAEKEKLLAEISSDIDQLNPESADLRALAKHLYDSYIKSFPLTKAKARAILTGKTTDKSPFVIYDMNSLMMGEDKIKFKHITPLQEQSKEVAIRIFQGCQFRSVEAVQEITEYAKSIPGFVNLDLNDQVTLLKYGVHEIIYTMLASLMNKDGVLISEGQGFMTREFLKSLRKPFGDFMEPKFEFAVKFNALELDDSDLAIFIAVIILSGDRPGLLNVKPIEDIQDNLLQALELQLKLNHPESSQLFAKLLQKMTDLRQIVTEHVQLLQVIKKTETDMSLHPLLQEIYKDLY
Summary of the method: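 Cell-based bla reporter, HEK293H background, PPARg-driven UAS. Pre-incubation 5 h, 37C, 5% CO2. Compound 17 h, 37C. Substrate 1 h RT; fluorescence.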

[4] = molecular target: Peroxisome proliferator-activated receptor gamma (Homo sapiens) (UniProt P37231); assay: qHTS assay to identify small molecule antagonists of the peroxisome proliferator-activated receptor gamma (PPARg) signaling pathway (AID 743191; calls by dose curve; note: series mostly up to about 63 µM; nearly all actives have a fitted effect of over 30% in size)
Summary of the method: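 GeneBLAzer PPARg UAS-bla HEK293H cells carrying a UAS-driven beta-lactamase reporter were plated at 3000 cells/well, preincubated 5 h at 37C, then given compound for 17 h at 37C; LiveBLAzer B/G FRET substrate was read after 1 h at room temperature.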

[5] = qHTS assay for small molecule agonists of the antioxidant response element (ARE) signaling pathway - cell viability counter screen (AID 743203; calls by dose curve; note: nearly all actives have a fitted effect of over 55% in size; note: potency is the fitted concentration of half-maximal effect)
Summary of the method: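 Measured in the same wells as the beta-lactamase ARE reporter, this read-out is CellTiter-Glo luminescence from HepG2 ARE-bla cells given compounds for 16 hrs.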

[6] = qHTS assay for small molecule activators of the heat shock response signaling pathway - cell viability counter screen (AID 743209); note: nearly all actives have a fitted effect of over 50% in size; note: potency is the fitted concentration of half-maximal effect
Summary of the method: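 Same-well multiplex: after 2.5 h room-temperature incubation with LiveBLAzer B/G substrate and fluorescence reading, CellTiter-Glo reagent was added to HSE-bla HeLa cells that had received compound for 5 h at 37 C; luminescence read after 30 min.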

[7] = molecular target: Aryl hydrocarbon receptor (Homo sapiens) (UniProt P35869); assay: qHTS assay to identify small molecule that activate the aryl hydrocarbon receptor (AhR) signaling pathway (AID 743085); note: nearly all actives have a fitted effect of over 15% in size; note: potency is the fitted concentration of half-maximal effect;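 for activation: HG2L7.5c1 human HepG2 liver cells with stably integrated DRE-driven firefly reporter; series mostly up to about 70 µM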
Aryl hydrocarbon receptor (Homo sapiens), sequence (P35869 whole entry, looked up): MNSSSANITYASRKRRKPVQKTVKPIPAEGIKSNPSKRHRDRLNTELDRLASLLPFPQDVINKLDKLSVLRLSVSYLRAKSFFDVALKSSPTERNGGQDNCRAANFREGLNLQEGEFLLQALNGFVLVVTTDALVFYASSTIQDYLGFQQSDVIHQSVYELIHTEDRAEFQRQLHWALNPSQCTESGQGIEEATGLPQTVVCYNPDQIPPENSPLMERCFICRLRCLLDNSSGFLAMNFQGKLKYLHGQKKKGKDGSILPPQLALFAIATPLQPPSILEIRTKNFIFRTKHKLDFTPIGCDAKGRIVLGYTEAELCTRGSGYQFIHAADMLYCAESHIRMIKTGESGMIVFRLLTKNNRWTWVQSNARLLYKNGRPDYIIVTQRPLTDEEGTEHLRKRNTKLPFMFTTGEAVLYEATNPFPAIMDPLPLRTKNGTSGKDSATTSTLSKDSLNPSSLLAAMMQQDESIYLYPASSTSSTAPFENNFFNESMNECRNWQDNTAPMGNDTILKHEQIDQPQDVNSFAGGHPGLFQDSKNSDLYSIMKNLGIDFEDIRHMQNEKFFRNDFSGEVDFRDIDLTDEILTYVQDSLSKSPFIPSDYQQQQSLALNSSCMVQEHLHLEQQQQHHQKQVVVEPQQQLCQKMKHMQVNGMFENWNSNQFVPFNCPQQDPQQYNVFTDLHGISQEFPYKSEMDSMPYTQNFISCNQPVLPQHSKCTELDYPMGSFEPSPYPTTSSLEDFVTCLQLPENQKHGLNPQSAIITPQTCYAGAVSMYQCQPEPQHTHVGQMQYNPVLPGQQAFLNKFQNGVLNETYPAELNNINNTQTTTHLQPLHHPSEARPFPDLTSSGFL
Summary of the method: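 Reporter assay in engineered HepG2 line HG2L7.5c1, whose plasmid carries twenty dioxin responsive elements upstream of firefly luciferase. Treatment lasted 24 h at 37C; ONE-Glo luminescence gauged induction.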

[8] = qHTS assay to identify small molecule antagonists of the peroxisome proliferator-activated receptor gamma (PPARg) signaling pathway - cell viability counter screen (AID 743194); note: nearly all actives have a fitted effect of over 55% in size; note: potency is the fitted concentration of half-maximal effect
Summary of the method: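 PPARg-UAS-bla HEK293H cells were plated, rested 5 h at 37 C, then treated with compounds plus rosiglitazone (50 nM final) for 17 h at 37 C; viability was then read by CellTiter-Glo luminescence after 30 min at room temperature.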

[9] = qHTS assay for small molecule activators of the heat shock response signaling pathway (AID 743210; active = well fitted activation curve with a large enough effect in the signal ratio in the repeat runs, with a control signal flat, not every such curve was filed as active; the % refers to the signal ratio;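 note: HeLa cells with beta-lactamase reporter driven by heat shock elements; series mostly up to about 63 µM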)
Summary of the method: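 Activation of heat shock element-controlled beta-lactamase expression is measured in HeLa cells by LiveBLAzer FRET fluorescence, with compound exposure lasting 5 h at 37 C and substrate loading 2.5 h at room temperature.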

[10] = qHTS assay for small molecule agonists of the antioxidant response element (ARE) signaling pathway (AID 743202; active = well fitted activation curve with a large enough effect in the signal ratio in the repeat runs, not every such curve was filed as active; the % refers to the signal ratio; note: potency is the fitted concentration of half-maximal effect)
Summary of the method: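 Steps: seed ARE-bla HepG2 cells (2,000/well); incubate 5 h at 37 C; add compounds by pin tool; incubate 16 h at 37 C; add FRET substrate; read fluorescence after 2 h at RT.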

| Compound | Potency [1] | Potency [2] | Potency [3] | Potency [4] | Potency [5] | Potency [6] | Potency [7] | Potency [8] | Potency [9] | Potency [10] |
| --- | --- | --- | --- | --- | --- | --- | --- | --- | --- | --- |
| CC(COc1ccccc1)N(CCCl)Cc1ccccc1 (configuration not stated) | inactive | inactive | inactive | inactive | 61.1 µM (active) and inactive | inactive |  |  |  |  |
| O=C1OC2(c3ccc(O)cc3Oc3cc(O)ccc32)c2ccccc21 |  |  |  |  | inactive | inactive | inactive | inactive |  |  |
| CN(C)c1ccc2nc3ccc(=[N+](C)C)cc-3sc2c1 | 23.7 µM (active) and 13.1 µM (active) | 9.44 µM (active) and 16.6 µM (active) and 27.3 µM (active) | inactive |  | 11.7 µM (active) and 9.69 µM (active) and 11.9 µM (active) | inactive and 54.9 µM (active) |  | inactive |  |  |
| CC[C@H]1CN2CCc3cc(OC)c(OC)cc3[C@@H]2C[C@@H]1C[C@H]1NCCc2cc(OC)c(OC)cc21 | 9.72 µM (active) |  |  |  | 24.4 µM (active) | 2.46 µM (active) and 10.6 µM (active) | inactive |  | inactive |  |
| C=CC(=O)OCCCCCCOC(=O)C=C |  | inactive |  |  | inactive | 17.4 µM (active) | inactive | inactive |  | 10.9 µM (active) |
| CCN(CC)CCOc1ccc(/C(=C(\Cl)c2ccccc2)c2ccccc2)cc1 | inactive and 27.9 µM (active) |  |  |  |  | 39.7 µM (active) and 29.8 µM (active) | inactive | 17.7 µM (active) |  |  |
| CC[C@]1(O)C[C@@H]2CN(CCc3c([nH]c4ccccc34)[C@@](C(=O)OC)(c3cc4c(cc3OC)N(C)[C@H]3[C@@](O)(C(=O)OC)[C@H](OC(C)=O)[C@]5(CC)C=CCN6CC[C@]43[C@@H]65)C2)C1 |  | 16.8 µM (active) and 15 µM (active) |  |  | inactive |  | inactive | inactive | inactive |  |
| CCN(CC)C(=S)SSC(=S)N(CC)CC | 86.3 nM (active) and 44.3 nM (active) |  |  |  |  | inactive | inactive | inactive |  | 77 nM (active) and inactive |
| CNC1(C)C2CCC(C2)C1(C)C (configuration not stated) | inactive | inactive | inactive | inactive | inactive | inactive |  | inactive | inactive | inactive |
| C#CC(C)(CC)OC(=O)c1ccccc1C(=O)O (configuration not stated) |  |  |  |  | inactive | inactive |  | inactive | inactive | inactive |
| c1cc(C(c2ccc(OCC3CO3)cc2)C(c2ccc(OCC3CO3)cc2)c2ccc(OCC3CO3)cc2)ccc1OCC1CO1 (configuration not stated) | inactive | inactive |  |  |  | inactive |  | inactive |  |  |
| NC(N)=Nc1nc(CSCC/C(N)=N/S(N)(=O)=O)cs1 | inactive | inactive | inactive | inactive | inactive | inactive |  | inactive | inactive | inactive |
| Cc1cccc2n[nH]nc12 |  | inactive |  |  | inactive | inactive |  | inactive | inactive | inactive |
| Oc1c(Cl)cc(Cl)cc1Sc1cc(Cl)cc(Cl)c1O |  | inactive |  |  |  | 43.8 µM (active) and 49 µM (active) and inactive | inactive |  | inactive |  |
| O=Cc1ccc(Cl)cc1 | inactive | inactive | inactive |  |  | inactive |  | inactive | inactive | inactive |
| CC(C)CCOC(=O)c1ccc(N(C)C)cc1 | inactive | inactive | inactive |  |  | inactive |  | inactive | inactive | inactive |
| O=Nc1ccc(Nc2ccccc2)cc1 | 27.4 µM (active) | inactive | 15.5 µM (active) |  |  | 34.7 µM (active) |  | 19.6 µM (active) and 43.6 µM (active) |  | 3.06 µM (active) |
| Nc1ccc2cc3ccccc3cc2c1 |  |  |  |  | inactive | inactive | 62.2 µM (active) and 8.63 µM (active) | inactive |  |  |
| O=C1Nc2ccccc2C1(c1ccc(O)cc1)c1ccc(O)cc1 |  |  |  |  | inactive | inactive | inactive | inactive | inactive |  |
| Nc1ccc(O)cc1 | 54.5 µM (active) and 31.8 µM (active) | 54.5 µM (active) and 50.4 µM (active) | inactive | inactive | 12.7 µM (active) and inactive | 25.5 µM (active) and inactive |  | inactive | inactive | 29.8 µM (active) |
| OCCOCCN1CCN(C(c2ccccc2)c2ccc(Cl)cc2)CC1 (configuration not stated) | inactive |  | inactive |  |  | inactive |  | inactive |  | inactive |
| O=C1CC2(CCCC2)CC(=O)N1CCCCN1CCN(c2ncccn2)CC1 |  | inactive |  |  | inactive | inactive |  | inactive | inactive | 27.3 µM (active) |
| CCCC(=O)c1ccccc1 | inactive |  | inactive |  | inactive | inactive | inactive | inactive | inactive | inactive |
| CC(C)(C)NCC(O)COc1ccccc1OCC1CCCO1 (configuration not stated) |  |  |  | inactive | inactive | inactive |  | inactive | inactive | inactive |
| CCCCOCCOC(=O)c1ccccc1C(=O)OCCOCCCC | inactive | inactive | inactive |  | inactive | inactive |  | inactive |  | inactive |
| CCCCCCCCCCCCCCCCCl | inactive | inactive | inactive | inactive | inactive | inactive |  | inactive | inactive | inactive |
| Oc1ccc(Cl)cc1Cc1cc(Cl)ccc1O |  | inactive | inactive |  | 27.8 µM (active) and 54.5 µM (active) | 22.3 µM (active) and inactive | inactive | 11.2 µM (active) and 3.89 µM (active) and 16.8 µM (active) |  |  |
| Nc1nc2ccccc2[nH]1 | inactive | inactive | inactive | inactive | inactive | inactive |  | inactive | inactive | inactive |
| Nc1cc(Cl)c(-c2cc(Cl)c(N)cc2Cl)cc1Cl | 48.5 µM (active) | inactive |  |  | 61.1 µM (active) and 21.7 µM (active) | 24.5 µM (active) |  | 48.9 µM (active) and 17.4 µM (active) |  |  |
| O=C(O)CCc1ccccc1 |  | inactive |  |  |  | inactive |  | inactive | inactive | inactive |
